# Source: PubChem
# An excerpt weighted towards active compounds, which were near 21% of everything screened.
# Pf growth 48h – P. falciparum growth inhibition at 48 hours (one generation); P. falciparum luciferase growth in erythrocytes, 48 h; Potency, µM (top dose mostly 28.7 µM), for the others: at the top dose activity change, negative = inhibition, actives largely listed as inhibitors; actives 5.9% (n = 310,000); note: potency is the fitted concentration of half-maximal effect; % is set by controls: 0 for no effect and ±100 for the full control effect
#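 Cell-based growth assay: transgenic P. falciparum expressing firefly luciferase, cultured in red cells within RPMI 1640 containing 0.5% w/v Albumax, 24 mM bicarbonate and gentamycin. A drop in luciferase activity indicates inhibition.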
# NS1 inh – blocks influenza NS1 protein function. actives 0.4% (n = 270,000). AID 2326. Potency, µM (highest dose often 46.1 µM), for the others: at the top dose activity, positive = more growth; calls by dose curve; note: potency is the fitted concentration of half-maximal effect; actives are rising curves; nearly all actives have a fitted effect of over 50% in size
#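 OD600 was taken as the measure of yeast growth restored by compound in an NS1-expressing S. cerevisiae strain. Cells had been washed out of glucose medium and diluted 1:100 into galactose -URA medium, pH 6.0.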
# Pf growth 96h – P. falciparum growth inhibition at 96 hours | P. falciparum luciferase reporter growth, 96 h | actives 6.9% (n = 320,000) | AID 504834 | Potency, µM (series often up to 28.7 µM), inactives show at the highest dose activity change, negative = inhibition, actives largely listed as inhibitors; note: potency is the fitted concentration of half-maximal effect; % is set by controls: 0 for no effect and ±100 for the full control effect
#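 Two-generation exposure (96 h) targets delayed-death phenotype. Reporter parasites carrying integrated firefly luciferase, in red cells at 2% hematocrit and 0.05% parasitemia final, kept at 37 C, 5% CO2; luminescence loss indicates inhibition.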
# CHX counter – counter-screen for Shiga toxin inhibitors: cycloheximide protein synthesis inhibition. cell reporter, cycloheximide protein synthesis inhibition counterscreen. actives 12% (n = 300,000). max response, %; in the data active = max response mostly above about 13%, no sharp cut-off; inactive = mostly below about 14%; note: read at 38.3 µM for the half of the compounds with a filed dose; 0% is about no effect
# Shiga toxin inh – Shiga toxin inhibition. inhibition, % at 38.7 µM. actives 9.2% (n = 290,000). AID 2315. Vero cells, Shiga toxin protein synthesis inhibition reporter; in the data active = inhibition mostly above about 28%, no sharp cut-off; inactive = mostly below about 43%; note: 0% is about no effect
# Active calls of the source: *; ? = inconclusive; . = no result given; [ ] = dose if it differs, or a comment. Unless noted, calls come from the whole dose curve; as a rule, active = well fitted inhibition curve with a large enough effect; inconclusive = small, poorly fitted or top-dose-only effect, or another doubt; inactive = no such curve, though single readings can be large or run the other way.
SMILES,Pf growth 48h,NS1 inh,Pf growth 96h,CHX counter,Shiga toxin inh
Cc1cc2c(cc1S(=O)(=O)N1CCN(c3cccc(C)c3C)CC1)OCC(=O)N2,-15%,5%,?,-1,13
Cc1ccc2nc(N(CCN(C)C)C(=O)c3ccc4c(c3)OCCO4)sc2c1,15%,-10%,-17%,35*,64
COc1ccc(CNS(=O)(=O)c2ccc3c(c2)N(C)CCO3)cc1,7%,-1%,?,3,-11
CCn1c(SC(C)C)nnc1C1CCN(S(=O)(=O)c2ccc(OC)cc2)CC1,?,15%,?,-5,-5
O=C(c1cc(Cl)ccc1Cl)N1CCOCC1,25%,0%,13µM*,-3,-15
CCc1ccccc1NC(=O)Cn1cccc1C1=NC(c2ccccc2)CO1 (centres undefined),-27%,29%,-27%,-3,14
CCOc1ccccc1-n1c(=S)sc2c(=O)n(-c3ccccc3)c(=S)[nH]c21,-4%,.,?,-7,18
CCOC(=O)c1sc2nc(C)nc(Nc3ccc(OC)cc3)c2c1C,-3%,-3%,-1%,5,30
O=C(CCNS(=O)(=O)c1ccccc1)Nc1ccccc1,28%,3%,?,-2,-6
CC(=O)c1cccc(NC(=O)N2CCCC2C(=O)Nc2ccc3c(c2)OCO3)c1 (centres undefined),-5%,2%,-1%,-1,-11
CCn1c(/C=C/c2ccc(O)cc2)nc2ccccc2c1=O,-1%,-25%,?,10,9
CC(C)Cn1c(SCC(=O)N2CCc3ccccc3C2)nc2cc(Cl)ccc2c1=O,?,11%,4.7µM*,-3,-2
CC(=O)c1cccc(S(=O)(=O)N2CCCC(c3nc4c(nnn4Cc4cccc(Cl)c4)c(=O)[nH]3)C2)c1 (centres undefined),7.4µM*,4%,8.3µM*,-3,-3
Cc1c(CCOC(=O)c2ccccc2)sc[n+]1Cc1ccccc1,5.2µM*,-6%,-7%,1,-4
Cc1ccc(NC(=O)COc2ncnc3ccccc23)cc1S(=O)(=O)N1CCOCC1,0%,5%,?,-4,-5
COc1ccc(CSc2n[nH]c(C)n2)cc1[N+](=O)[O-],2%,-1%,?,6,13
O=C(O)c1ccccc1CSc1ncccc1C(=O)O,0%,.,-3%,-3,-9
Cc1ccc(C2(c3ccccc3)NC(=O)N(CC(=O)NC3(C#N)CCCC3)C2=O)cc1C (centres undefined),13µM*,.,?,.,.
O=C(c1cnn2c(C(F)(F)F)cc(-c3cccs3)nc12)N1CCN(Cc2ccccc2)CC1,2.3µM*,-43%,?,-3,-10
O=C(Nc1nc2c(F)cc(F)cc2s1)c1ccc([N+](=O)[O-])o1,-18%,-10%,?,26*,50*
COc1ccc(/C=C/C(=O)c2ccc3c(c2)OCCO3)cc1[N+](=O)[O-],-3%,-2%,8%,-1,8
O=C(NN=C(Cc1ccccc1)Cc1ccccc1)c1ccncc1,13%,-2%,?,8.0*,21
Cc1c(NCc2ccncc2)cccc1C(=O)O,0%,25%,-1%,6,-3
CC1CN(C(=O)c2ccc(NS(=O)(=O)c3cccc(Cl)c3)cc2)CC(C)O1 (centres undefined),12%,-9%,-4%,-2,6
COc1ccc(NC(=O)c2ccc(N3C(=O)C4CC=C(C)CC4C3=O)cc2)c(OC)c1 (centres undefined),-1%[0.00184 µM],-6%,-1%,-2,-15
SMILES,Pf growth 48h,NS1 inh,Pf growth 96h,CHX counter,Shiga toxin inh
O=C(N/N=C/c1c(O)ccc2ccccc12)c1ccc[n+](CCO)c1,9.3µM*,-30%,5.2µM*,-4,-12
COC(=O)C1=C(C)N(c2ccc(OC)cc2)C(C)=C(C(=O)OC)C1c1ccccc1,1.3µM*,-2%,?,-2,-1
O=C(NC1=NCCS1)c1csc2ccccc12,257%,-161%,0%,39*,59*
CCc1n[nH]c(=S)n1/N=C/c1c(O)ccc2ccccc12,14%,-5%,?,-1,.
COc1ccc(OC)c(-c2cc(C(=O)NCc3cccs3)no2)c1,?,-42%,?,0,24
Cc1ccc(NC(=O)N2CCCc3ccccc32)cc1,0%,-2%,-18%,31*,86*
O=C(N/N=C/c1c(O)ccc2ccccc12)c1cccnc1,?,-81%,-6%,7,-9
COc1ccc(C(CNC(=O)C(C)c2ccc3cc(OC)ccc3c2)N(C)C)cc1 (centres undefined),?,-3%,?,4,18
CC(C)OCCCNc1ncnc2c1nc1n2CCCC1,20%,2%,33%,18*,29
O=C(NC1CCN(c2ncccn2)CC1)c1ccccc1Cl,-10%,0%,10µM*,4,1
CC(C)[C@H](NC(=O)c1ccccc1)C(=O)OCC(=O)N1CC2(C)CC1CC(C)(C)C2 (some centres undefined),-11%,-14%,?,-2,-6
COc1ccc(-c2ccc3ccccc3n2)cc1,125%,-6%,310%,41*,71*
CCN(CC)c1ccc(/C=N/NC(=O)Cc2cccs2)c(O)c1,?,8%,?,32*,78*
CCSc1nnc(NC(=O)C2CCCCC2)s1,69%,-9%,.,25*,62*
CCN(CC)C(=O)CSc1nc2c(sc(=S)n2CC)c(=O)n1-c1ccccc1,.,-4%,?,-5,-10
CC(=O)NNC(=O)CCn1nnc2ccccc21,5%,3%,?,-3,-9
CN(C)C=Nc1ccc2nc3c(cc2c1)[nH]c1ccccc13,?,-5%,-72%,39*,74*
CCOc1cc(C(=O)NC(=S)Nc2nc(C)cc(C)n2)cc(OCC)c1OCC,-12%,5%,-14%,4,3
CC(=O)c1ccccc1OCCOc1ncnc2sccc12,?,.,?,16*,36*
O=C1CN(Cc2cc(=O)oc3cc4c(cc23)CCC4)CCN1,12%,.,0%,1,-5
CC(C)C(=O)N1CCN(c2ccc(NC(=O)c3ccc([N+](=O)[O-])o3)cc2)CC1,4.7µM*,-2%,22%,40*,53
CC(C)C(=O)Nc1ccc(C(=O)Nc2ccc(Br)cc2F)cc1,40%,.,47%,29,21
O=C(Nc1ccc(S(=O)(=O)N2CCCC2)cc1)C1COc2ccccc2O1 (centres undefined),-10%,-65%,26%,1,10
CCN(CC)CCOc1ncnc2c1oc1ccccc12,25%,-2%,2%,-4,-6
